PfHsp90 set2: reduces growth (ATP signal) of yeast expressing P. falciparum Hsp90; S. cerevisiae expressing PfHsp90, BacTiter-Glo ATP, 48 h; yeast lacking PDR1 and PDR3 efflux regulators; inhibition, % at 9.4 µM; actives 0.32% (n = 310,000);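 active = every replicate shows inhibition above about 80%, whatever the replicate mean, limit read from the data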
tim10-1 inh: inhibits growth of tim10-1 mutant yeast. S. cerevisiae tim10-1 ts strain growth, BacTiter-Glo, 24 h. inhibition, % at 20 µM. actives 2.2% (n = 330,000);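 active = inhibition of at least 40%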;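 note: mutant grown at 25 °C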
tim23-1 inh: inhibits growth of tim23-1 mutant yeast. S. cerevisiae tim23-1 growth, BacTiter-Glo luminescence, 24 h. inhibition, % at 20 µM. actives 1.3% (n = 330,000). AID 463212;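 active = growth inhibition of the mutant yeast at or above 50%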;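 note: temperature-sensitive mutant grown at 25 °C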
TIM10 inh: TIM10 yeast growth inhibition; S. cerevisiae TIM10 strain growth, BacTiter-Glo luminescence, 24 h; inhibition, % at 10 µM; actives 1.4% (n = 330,000);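 active = inhibition of 40% or more at the single tested concentration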;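 note: wild-type TIM10 isogenic control strain grown at permissive 25 °C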
SKKanGAS inh: blocks kanamycin growth of S. pyogenes SKKanGAS strain | BacTiter-Glo, 6 h | inhibition, % at 7.5 µM | actives 1.3% (n = 300,000) | AID 1662;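 active = mean replicate score, as percent of positive control median, at least 50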;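 note: strain carries kanamycin resistance gene driven by streptokinase promoter and grows in 40 µg/ml kanamycin; loss of luminescence reflects streptokinase promoter inhibition or plain growth inhibition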
tim10-1 confirm: confirmation of tim10-1 mutant yeast growth inhibitors. shares compounds with tim10-1 inh. S. cerevisiae tim10-1 ts strain growth, BacTiter-Glo, 24 h. inhibition, % at 20 µM. actives 56% (n = 7,400). AID 463213;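 active = inhibition of yeast growth at or above a set limit in either of two repeat tests at 20 µM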;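 note: tim10-1 mutant grown at permissive 25 °C to find synthetic lethal compounds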
Large screens that a line does not name were inactive (follow-up assays come after a bar, where shown). Shown are actives, neighbours in structure and some others; about 4.4% of the full set was active somewhere.

CC1=NN(c2nc(-c3ccc(F)cc3)cs2)C(=O)C1	none
O=C(/C=C/c1ccncc1)c1ccc2c(c1)OCCO2	tim10-1 inh 46 | tim10-1 confirm 38
Cc1ccc(C2CC(=O)C=C(Nc3ccc(Cl)cc3)C2)cc1 (centres undefined)	none
Cc1cc(C)c(S(=O)(=O)NCC(=O)NCc2cc(=O)n(C)c(=O)n2C)c(C)c1	none
CO/N=C/c1ccc(N2CCN(C(=O)c3cccc(C(F)(F)F)c3)CC2)c([N+](=O)[O-])c1	tim10-1 inh 40.5 | tim10-1 confirm inactive
CCOc1cc2nc3c4ccccc4n(C)c3nc2cc1OCC	tim10-1 inh 47.4 | tim10-1 confirm inactive
NNC(=O)Nc1cccc(C(F)(F)F)c1	none (no result: PfHsp90 set2)
OCC1OC2C(NC(=S)N2c2ccccc2)C(O)C1O (centres undefined)	none (no result: tim10-1 inh, tim23-1 inh, TIM10 inh, SKKanGAS inh)
Cc1nc(N2CCC(C)CC2)c2c(C)c(C(=O)Nc3ccc4c(c3)OCCO4)sc2n1	tim10-1 inh 41.5 | tim10-1 confirm inactive
COc1cccc(OC)c1C(=O)Nc1ccc(Br)c(C(=O)c2ccccc2)c1	tim10-1 inh 40.6 | tim10-1 confirm inactive
CCOc1ccccc1N(CC(=O)Nc1ccccc1C(=O)N1CCCC1)S(C)(=O)=O	none
CC(=O)OCCc1c2ccccc2c(CCCN(C)C)c2ccccc12	tim10-1 inh 40 | tim10-1 confirm inactive
Cc1ccc(NC(=O)c2cccc3c2C(=O)N(C2CCCCC2)C3)c(C)c1	none
COc1ccc(N2CCN(C(=O)CSc3nnc4n3C(C)(C)Cc3ccccc3-4)CC2)cc1	tim10-1 inh 46 | tim10-1 confirm inactive
CC(C)NC(=O)c1onc(CSc2ccc(Cl)cc2)c1C(=O)NC(C)C	none
C/C(=N\Nc1cc(Cl)nc(C)n1)c1ccccc1	tim10-1 inh 41.0 (no result: PfHsp90 set2) | tim10-1 confirm 38.7
O=c1[nH]c(C2CCN(S(=O)(=O)c3ccccc3)CC2)nc2c1nnn2Cc1c(F)cccc1Cl	none
O=[N+]([O-])c1cc(/C=N/O)ccc1Oc1ccccc1Cl	PfHsp90 set2 105.7, tim10-1 inh 54.5 | tim10-1 confirm 42.3
O=C(Nc1ccc(-n2cccn2)cc1)C1CCCCN1Cc1cccc2c1OCO2 (centres undefined)	none
Cc1ccc(-c2cc(C(=O)Nc3ccccc3C)c3ccccc3n2)o1	tim10-1 inh 48.7 (no result: PfHsp90 set2) | tim10-1 confirm inactive
CN1CC(c2ccccc2)C2(SC(=S)N(Cc3ccco3)C2=O)C12C(=O)Nc1ccccc12 (centres undefined)	tim10-1 inh 44.2 (no result: PfHsp90 set2) | tim10-1 confirm inactive
O=S(=O)(NCc1ccco1)c1ccc2c(c1)Cc1ccccc1-2	tim10-1 inh 45.1 (no result: PfHsp90 set2) | tim10-1 confirm 34.8
CN(C)c1cccc(C(=O)Nc2cccc(S(=O)(=O)NC3=NCCC3)c2)c1	none
O=C(Nc1ncccn1)c1ccc([N+](=O)[O-])o1	none
CC(=O)Nc1cccc(NC(=O)c2cc([N+](=O)[O-])ccc2N2CCCCC2)c1	none (no result: SKKanGAS inh)
C=CCn1c(O)c(C2=c3ccccc3=NC2=O)sc1=Nc1ccc(O)cc1	tim10-1 inh 63 | tim10-1 confirm inactive
Cc1noc(C)c1CSc1nc2sc3c(c2c(=O)n1C)CCCC3	none
CCCCN(C(=O)C(C)N1C(=O)c2ccccc2C1=O)c1c(N)n(CC(C)C)c(=O)[nH]c1=O (centres undefined)	none (no result: SKKanGAS inh)
CCOc1ccc(NCC(=O)Nc2ccc(Cl)cc2C)cc1	tim10-1 inh 45 (no result: PfHsp90 set2) | tim10-1 confirm inactive
Cc1ccccc1/C=N/n1c(C2CCCCC2)n[nH]c1=S	none
Cc1cc(C(=O)Nc2sc(C)c(C)c2C#N)no1	tim10-1 inh 42.9 | tim10-1 confirm inactive
CC(NC(=O)COC(=O)c1ccc(CO)cc1)C1CC2CCC1C2 (centres undefined)	none (no result: SKKanGAS inh)
Cc1nc2scc(C)n2c(=O)c1S(=O)(=O)N1CCN(c2cccc(C(F)(F)F)c2)CC1	tim10-1 inh 50.1 | tim10-1 confirm 43.1
O=c1[nH][nH]c(=O)c2c1[nH]c(=S)n2Cc1ccccc1	none (no result: tim10-1 inh, tim23-1 inh, TIM10 inh, SKKanGAS inh)
COc1cnc(-c2ccccn2)nc1Sc1ccccc1Cl	tim10-1 inh 46.6 (no result: PfHsp90 set2) | tim10-1 confirm 33.8
O=c1cc2c(nn1Cc1ccc(F)cc1)-c1ccccc1CC2	none
O=C(Nc1cccc(C(=O)N2CCN(c3cccc(Cl)c3)CC2)c1)c1ccccc1	tim10-1 inh 48 (no result: PfHsp90 set2) | tim10-1 confirm 37
CC(C)(C)c1ccc(OCCNCc2ccccc2)cc1	none
CCOC(=O)/C(C#N)=C1/C(=O)N(Cc2ccccc2)c2ccccc21	tim10-1 inh 49.4 (no result: SKKanGAS inh) | tim10-1 confirm inactive
C=CCNC(=O)N1CCCC(C(=O)c2cccc(OC(C)C)c2)C1 (centres undefined)	none
CC1(CNC(=O)C(=O)NCC2(C)CO2)CO1 (centres undefined)	none (no result: tim10-1 inh, tim23-1 inh, TIM10 inh, SKKanGAS inh)
COC(=O)c1ccc(/C=C/C(=O)c2cccc(OC)c2)cc1	tim10-1 inh 42 | tim10-1 confirm 34
C[C@@H]1CN([C@@H](C)CO)C(=O)c2cccc(NS(C)(=O)=O)c2O[C@H]1CN(C)CC1CCCCC1	none (no result: SKKanGAS inh)
CC(C)OCCCn1c(-c2ccc(Br)cc2)c[nH]c1=S	tim10-1 inh 43 | tim10-1 confirm inactive
CCOC(=O)c1sc(NC(=O)C2CC2)cc1C	tim10-1 inh 54.5 | tim10-1 confirm inactive
O=C(C[n+]1cc(Br)cc2ccccc21)c1ccc(Br)cc1	none
Cc1csc(SCC(=O)Nc2ccc(C)c(F)c2)n1	none (no result: SKKanGAS inh)
CN(C(=O)COC(=O)c1cc(=O)[nH]c2ccccc12)c1ccccc1	none (no result: SKKanGAS inh)
Cc1ccc(C)c(Nc2nc(-c3ccncc3)nc3ccccc23)c1	none
CC(=O)N(c1ccccc1)C1CC(C)N(C(=O)c2ccccc2)c2ccccc21 (centres undefined)	tim10-1 inh 42 | tim10-1 confirm inactive
CN(C)CCCN(C(=O)c1ccc(S(=O)(=O)N2CCc3ccccc3C2)cc1)c1nc2c(F)cccc2s1	none
COc1ccc(N(C)S(=O)(=O)c2cccc(C(=O)OCC(=O)c3c(N)n(C)c(=O)n(C)c3=O)c2)cc1	none (no result: PfHsp90 set2, SKKanGAS inh)
COc1ccc(-n2ccnc(SCC(=O)NCc3ccc(C)cc3)c2=O)cc1Cl	none
O=[N+]([O-])c1c(NCCCO)cc(Sc2nc3ccccc3s2)c2nonc12	tim10-1 inh 84.8, SKKanGAS inh 78.0 (no result: PfHsp90 set2) | tim10-1 confirm 85.0
COC(=O)CN1C(=S)N(c2ccc(OC)cc2)C(=O)/C1=C/c1ccc(OC)cc1	tim10-1 inh 49.9 | tim10-1 confirm 36.6
Cn1c(/C=C/c2ccc(Br)cc2)c([N+](=O)[O-])c(=O)n(C)c1=O	tim10-1 inh 42 | tim10-1 confirm inactive
Nc1ccccc1C(=O)N1O[C@@H]2C=C[C@H]1CC2	none (no result: SKKanGAS inh)
COC(=O)c1cccc(NC(=O)c2cc3sccc3n2C)c1	tim10-1 inh 44 | tim10-1 confirm inactive
CCOc1ccc2oc(C(=O)NCc3ccccc3CN3CCCC3)c(C)c2c1	none (no result: SKKanGAS inh)
CCCOc1ccc(/C=c2\sc3nc(-c4ccco4)nn3c2=O)cc1OCC	none
C=CCNC(=S)NNC(=O)c1cccn(Cc2ccc(Cl)cc2Cl)c1=O	tim10-1 inh 47 (no result: PfHsp90 set2) | tim10-1 confirm inactive
CCCc1cc(=O)oc2c(C)c(OCC(=O)Nc3ccc(CN4CCOCC4)cc3)ccc12	tim10-1 inh 40 | tim10-1 confirm 33

From PubChem
